Test results published in PubChem BioAssay AID1159580 (chemical genetic matrix, 2015).
“And” between values parts separate entries of the source, which are not always exact repeats. Equal values may be shown once. Among all 5,500 compounds or so, about 2,000 (36%) were called active. Inconclusive results (about 18%) are left out. No stated cut-off is given here; in the data, active means normalized growth mostly below about 0.91 (no sharp cut-off); inconclusive means no clear call, values can overlap the other calls; inactive means mostly above about 0.92. The list shows a part of the results.

Assay: chemical genetic growth profiling, strain panel (AID 1159580);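 further: tested at 20 µM; growth read once vehicle control cultures reached saturation at 30 °C; 1 = growth at the plate median or of vehicle wells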
Settings: S. cerevisiae deletion strains, growth OD

Measured: normalized growth

COc1ccc2c(c1)OC/C(=C/c1ccc(OC)c(OC)c1)C2=O
active: locus YAL026C, strain drs2, stronger effect = lower value 0.891 | locus YBR009C, strain hhf1, stronger effect = lower value 0.803 | locus YBR023C, strain chs3, stronger effect = lower value 0.882 | locus YBR231C, strain swc5, stronger effect = lower value 0.88 | locus YCL011C, strain gbp2, stronger effect = lower value 0.905 | locus YCL016C, strain dcc1, stronger effect = lower value 0.856 | locus YCL061C, strain MRC1, stronger effect = lower value 0.887 | locus YCL069W, strain vba3, stronger effect = lower value 0.873 | locus YDR137W, strain rgp1, stronger effect = lower value 0.682 | locus YDR162C, strain NBP2, stronger effect = lower value 0.833 | locus YDR318W, strain mcm21, stronger effect = lower value 0.894 | locus YDR335W, strain msn5, stronger effect = lower value 0.899 | locus YDR392W, strain spt3, stronger effect = lower value 0.212 | locus YDR502C, strain sam2, stronger effect = lower value 0.893 | locus YEL003W, strain gim4, stronger effect = lower value 0.893 | locus YEL061C, strain CIN8 (second series), stronger effect = lower value 0.863 | locus YEL061C, strain CIN8, stronger effect = lower value 0.911 | locus YER155C, strain BEM2 (second series), stronger effect = lower value 0.625 | locus YGL086W, strain mad1, stronger effect = lower value 0.9 | locus YGL240W, strain doc1, stronger effect = lower value 0.852 | locus YGL253W, strain hxk2, stronger effect = lower value 0.764 | locus YHR129C, strain ARP1, stronger effect = lower value 0.867 | locus YHR142W, strain chs7, stronger effect = lower value 0.668 | locus YIL066C, strain RNR3, stronger effect = lower value 0.832 | locus YJL095W, strain BCK1 (second series), stronger effect = lower value 0.864 | locus YJL164C, strain tpk1, stronger effect = lower value 0.852 | locus YJL166W, strain qcr8, stronger effect = lower value 0.756 | locus YKL160W, strain elf1, stronger effect = lower value 0.758 | locus YKR001C, strain vps1, stronger effect = lower value 0.861 | locus YLL001W, strain dnm1, stronger effect = lower value 0.845 | locus YLR027C, strain aat2, stronger effect = lower value 0.914 | locus YLR221C, strain rsa3, stronger effect = lower value 0.886 | locus YLR262C, strain YPT6 (second series), stronger effect = lower value 0.682 | locus YLR268W, strain sec22, stronger effect = lower value 0.852 | locus YLR320W, strain mms22, stronger effect = lower value 0.71 | locus YLR330W, strain CHS5, stronger effect = lower value 0.838 | locus YLR418C, strain cdc73, stronger effect = lower value 0.621 | locus YMR058W, strain fet3, stronger effect = lower value 0.87 | locus YMR205C, strain PFK2, stronger effect = lower value 0.68 | locus YNL071W, strain lat1, stronger effect = lower value 0.38 | locus YNL307C, strain MCK1, stronger effect = lower value 0.412 | locus YOR083W, strain WHI5, stronger effect = lower value 0.852 | locus YOR106W, strain vam3, stronger effect = lower value 0.842 | locus YOR184W, strain ser1, stronger effect = lower value 0.805 | locus YOR270C, strain vph1, stronger effect = lower value 0.686 | locus YOR290C, strain snf2, stronger effect = lower value 0.813 | locus YPL051W, strain arl3, stronger effect = lower value 0.852 | locus YPL078C, strain atp4, stronger effect = lower value 0.793 | locus YPL106C, strain sse1, stronger effect = lower value 0.841 | locus YPL240C, strain hsp82, stronger effect = lower value 0.87 | locus YPR163C, strain tif3, stronger effect = lower value 0.726
inactive: locus YAL013W, strain DEP1, stronger effect = lower value 1.01 | locus YAL021C, strain ccr4, stronger effect = lower value 0.997 | locus YAL030W, strain snc1, stronger effect = lower value 0.986 | locus YBL061C, strain skt5, stronger effect = lower value 1 | locus YBR021W, strain FUR4, stronger effect = lower value 0.873 | locus YBR171W, strain sec66, stronger effect = lower value 0.978 | locus YBR229C, strain ROT2, stronger effect = lower value 0.981 | locus YBR279W, strain paf1, stronger effect = lower value 0.946 | locus YCL029C, strain bik1, stronger effect = lower value 0.943 | locus YCR088W, strain abp1, stronger effect = lower value 0.98 | locus YDL005C, strain med2, stronger effect = lower value 1.02 | locus YDL035C, strain GPR1, stronger effect = lower value 0.978 | locus YDL040C, strain nat1, stronger effect = lower value 0.974 | locus YDL074C, strain BRE1, stronger effect = lower value 0.928 | locus YDL101C, strain DUN1, stronger effect = lower value 0.95 | locus YDL185W, strain tfp1, stronger effect = lower value 0.987 | locus YDL192W, strain arf1, stronger effect = lower value 0.944 | locus YDR001C, strain nth1, stronger effect = lower value 0.983 | locus YDR069C, strain doa4, stronger effect = lower value 1.01 | locus YDR101C, strain arx1, stronger effect = lower value 0.963 | locus YDR159W, strain sac3, stronger effect = lower value 0.874 | locus YDR195W, strain ref2 1.1 | locus YDR297W, strain sur2, stronger effect = lower value 0.943 | locus YDR334W, strain swr1, stronger effect = lower value 0.974 | locus YDR388W, stronger effect = lower value 0.958 | locus YEL037C, strain rad23, stronger effect = lower value 0.984 | locus YER015W, strain faa2, stronger effect = lower value 0.936 | locus YER016W, strain bim1, stronger effect = lower value 1.03 | locus YER110C, stronger effect = lower value 0.945 | locus YER111C, strain swi4, stronger effect = lower value 1.01 | locus YER155C, strain BEM2, stronger effect = lower value 0.962 | locus YER167W, strain BCK2, stronger effect = lower value 0.947 | locus YFR010W, strain ubp6, stronger effect = lower value 0.986 | locus YGL078C, strain dbp3, stronger effect = lower value 0.976 | locus YGL167C, strain pmr1, stronger effect = lower value 1.06 | locus YGL173C, strain kem1, stronger effect = lower value 0.984 | locus YGL227W, strain vid30, stronger effect = lower value 0.986 | locus YGL248W, strain PDE1, stronger effect = lower value 0.916 | locus YGR135W, strain pre9, stronger effect = lower value 0.914 | locus YGR252W, strain gcn5, stronger effect = lower value 0.799 | locus YHR013C, strain ard1, stronger effect = lower value 0.862 | locus YHR027C, strain rpn1, stronger effect = lower value 0.979 | locus YHR079C, strain IRE1 (second series), stronger effect = lower value 0.979 | locus YHR079C, strain IRE1, stronger effect = lower value 0.952 | locus YHR094C, strain hxt1, stronger effect = lower value 0.969 | locus YHR200W, strain rpn10, stronger effect = lower value 0.969 | locus YIL073C, strain SPO22, stronger effect = lower value 0.833 | locus YIL125W, strain kgd1, stronger effect = lower value 0.973 | locus YIR030C, strain dcg1, stronger effect = lower value 0.978 | locus YJL092W, strain hpr5, stronger effect = lower value 0.97 | locus YJL115W, strain asf1, stronger effect = lower value 0.98 | locus YJL129C, strain trk1, stronger effect = lower value 0.929 | locus YJL134W, strain LCB3, stronger effect = lower value 0.996 | locus YJL154C, strain vps35, stronger effect = lower value 0.993 | locus YJL168C, strain set2, stronger effect = lower value 0.965 | locus YJL187C, strain SWE1 (second series), stronger effect = lower value 0.937 | locus YJL187C, strain SWE1, stronger effect = lower value 0.973 | locus YJR043C, strain POL32, stronger effect = lower value 0.915 | locus YJR066W, strain TOR1, stronger effect = lower value 0.903 | locus YJR075W, strain HOC1, stronger effect = lower value 0.955 | locus YKL009W, strain mrt4, stronger effect = lower value 0.973 | locus YKL068W, stronger effect = lower value 1.02 | locus YKL085W, strain MDH1 (second series), stronger effect = lower value 0.98 | locus YKL085W, strain MDH1, stronger effect = lower value 0.98 | locus YKL190W, strain CNB1, stronger effect = lower value 0.982 | locus YKR026C, strain gcn3, stronger effect = lower value 0.984 | locus YKR091W, strain srl3, stronger effect = lower value 0.979 | locus YLL026W, stronger effect = lower value 0.979 | locus YLL041C, strain sdh2, stronger effect = lower value 1.01 | locus YLR039C, strain RIC1, stronger effect = lower value 0.727 | locus YLR058C, strain SHM2, stronger effect = lower value 0.949 | locus YLR102C, strain apc9, stronger effect = lower value 0.974 | locus YLR113W, strain HOG1, stronger effect = lower value 0.933 | locus YLR258W, strain gsy2, stronger effect = lower value 0.915 | locus YLR262C, strain YPT6, stronger effect = lower value 0.805 | locus YLR342W, strain FKS1 (second series), stronger effect = lower value 0.809 | locus YLR342W, strain FKS1, stronger effect = lower value 0.92 | locus YLR357W, strain rsc2, stronger effect = lower value 0.985 | locus YLR370C, strain arc18, stronger effect = lower value 0.962 | locus YLR371W, strain rom2, stronger effect = lower value 0.951 | locus YLR384C, strain iki3, stronger effect = lower value 1 | locus YML016C, strain PPZ1, stronger effect = lower value 0.989 | locus YML032C, strain rad52, stronger effect = lower value 0.955 | locus YML120C, strain ndi1, stronger effect = lower value 0.979 | locus YML124C, strain tub3, stronger effect = lower value 0.982 | locus YMR078C, strain ctf18, stronger effect = lower value 0.981 | locus YMR125W, strain sto1, stronger effect = lower value 0.966 | locus YMR129W, stronger effect = lower value 0.996 | locus YMR223W, strain ubp8, stronger effect = lower value 0.941 | locus YMR231W, strain pep5, stronger effect = lower value 0.984 | locus YMR307W, strain GAS1, stronger effect = lower value 0.955 | locus YNL067W, strain RPL9B, stronger effect = lower value 0.931 | locus YNL128W, strain TEP1, stronger effect = lower value 0.96 | locus YNL183C, strain NPR1, stronger effect = lower value 0.9 | locus YNL209W, strain ssb2, stronger effect = lower value 0.967 | locus YNL233W, strain BNI4, stronger effect = lower value 0.873 | locus YNL248C, strain rpa49, stronger effect = lower value 0.935 | locus YNL250W, strain rad50, stronger effect = lower value 0.98 | locus YNL271C, strain bni1, stronger effect = lower value 0.971 | locus YNL298W, strain CLA4, stronger effect = lower value 0.93 | locus YNL322C, strain KRE1 (second series), stronger effect = lower value 0.98 | locus YNR049C, strain mso1, stronger effect = lower value 0.978 | locus YNR052C, strain pop2, stronger effect = lower value 0.964 | locus YOL006C, strain TOP1, stronger effect = lower value 0.724 | locus YOL012C, strain htz1 0.627 | locus YOL147C, strain pex11, stronger effect = lower value 0.956 | locus YOR001W, strain rrp6, stronger effect = lower value 0.955 | locus YOR061W, strain CKA2, stronger effect = lower value 0.979 | locus YOR069W, strain VPS5, stronger effect = lower value 1 | locus YOR070C, strain gyp1, stronger effect = lower value 0.929 | locus YOR080W, strain dia2, stronger effect = lower value 0.986 | locus YOR136W, strain idh2, stronger effect = lower value 0.967 | locus YOR144C, strain elg1, stronger effect = lower value 0.976 | locus YOR231W, strain MKK1, stronger effect = lower value 0.921 | locus YOR265W, strain rbl2, stronger effect = lower value 0.954 | locus YOR316C, strain cot1, stronger effect = lower value 0.967 | locus YPL241C, strain CIN2, stronger effect = lower value 0.994 | locus YPL256C, strain CLN2, stronger effect = lower value 0.972 | locus YPR119W, strain clb2, stronger effect = lower value 0.994 | locus YPR141C, strain kar3, stronger effect = lower value 0.996 | locus YPR167C, strain met16, stronger effect = lower value 0.952 | strain wtn01, stronger effect = lower value 0.936
0.838 (active) and 0.944 (inactive): locus YHR030C, strain SLT2, stronger effect = lower value
0.733 (active) and 0.959 (inactive): locus YJL095W, strain BCK1, stronger effect = lower value
